Bioassay records: PubChem, National Center for Advancing Translational Sciences (NCATS)
The sample as a whole holds a higher share of hits than the screen did.
HT1080 IDH1KD tx – toxicity to HT-1080 IDH1 knockdown cells (counter line) | HT-1080 IDH1 knockdown viability, ATP luminescence, 48 h | Potency, µM (titrated, usually from 46.1 µM), for the others: at the highest dose activity, negative = toxicity, hits mostly cytotoxic | 360,000 tested, 2% active | AID 686971;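 further: potency means the concentration at half of the fitted maximal effect; 0% = DMSO wells and -100% = cell-free medium wells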
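Knockdown cells (IDH1KD HT-1080) received compounds 2 h after plating at 750 cells/well and were kept 48 h at 37 °C in 5% FBS RPMI. A CellTiter-Glo luminescence read gave % activity for curve fitting.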
IL1B secr inh – blocks inflammasome-driven IL-1 beta release. THP-1 LPS/ATP IL-1B secretion, AlphaLISA, 16 h; stronger effect = lower value. AID 743279. 360,000 tested, 4.7% active. activity change, % at 57.5 µM; in the data active means activity change below about -50%; inconclusive means mostly about -30% to -49%
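Secreted IL-1B measured by AlphaLISA bead assay after 16 h compound exposure of THP-1 cells; compounds (final up to 57.5 uM) added 1 h before LPS (250 ng/mL) and ATP (1.25 mM) stimulation; lower signal means less secretion.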
DT40 TDP1 CPT – DT40-hTDP1 cell growth loss with CPT | chicken DT40 Tdp1-/-;hTDP1 cells + 20 nM CPT, ATP luminescence, 48 h | Potency, µM (top dose mostly 46.2 µM), without a hit: at the highest dose activity change, negative = growth inhibition, actives largely listed as inhibitors | 420,000 tested, 12% active; further: potency means the concentration at half of the fitted maximal effect; nearly all actives have a fitted effect of over 55% in size
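Cell growth measured by CellTiter-Glo luminescence after a minimum 48 h, 37 C compound exposure with 20 nM CPT in Tdp1-knockout DT40 cells stably expressing hTDP1, seeded 400/well; qHTS titration format.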
HT1080-NT tox – kills 2HG-producing HT-1080-NT fibrosarcoma cells; HT-1080-NT fibrosarcoma viability, CellTiter-Glo ATP luminescence, 48 h; Potency, µM (doses to about 46.1 µM), without a hit: at the highest dose activity, negative = less viability, actives largely listed as cytotoxic; 360,000 tested, 1.6% active; AID 686970;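 further: NT is the 2HG producing partner of a matched IDH1 knockdown line; potency means the concentration at half of the fitted maximal effect; 0% = DMSO-treated cells and -100% = media-only wells without cells; nearly all actives have a fitted effect of over 55% in size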
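HT-1080-NT; 750 cells/well; 5% FBS RPMI; 48 h compound, 37 degrees C; CellTiter-Glo luminescence; curve fitting and curve-class assignment.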
ALOX12 inh – ALOX12 (human) lipoxygenase inhibition; purified 12hLO, xylenol orange hydroperoxide absorbance; 580,000 tested, 1.1% active; P18054; Potency, µM (titrated, usually from 108 µM), without a hit: at the highest dose activity change, negative = inhibition, usual class: inhibitors; further: potency means the concentration at half of the fitted maximal effect
Target sequence (P18054 whole entry, looked up): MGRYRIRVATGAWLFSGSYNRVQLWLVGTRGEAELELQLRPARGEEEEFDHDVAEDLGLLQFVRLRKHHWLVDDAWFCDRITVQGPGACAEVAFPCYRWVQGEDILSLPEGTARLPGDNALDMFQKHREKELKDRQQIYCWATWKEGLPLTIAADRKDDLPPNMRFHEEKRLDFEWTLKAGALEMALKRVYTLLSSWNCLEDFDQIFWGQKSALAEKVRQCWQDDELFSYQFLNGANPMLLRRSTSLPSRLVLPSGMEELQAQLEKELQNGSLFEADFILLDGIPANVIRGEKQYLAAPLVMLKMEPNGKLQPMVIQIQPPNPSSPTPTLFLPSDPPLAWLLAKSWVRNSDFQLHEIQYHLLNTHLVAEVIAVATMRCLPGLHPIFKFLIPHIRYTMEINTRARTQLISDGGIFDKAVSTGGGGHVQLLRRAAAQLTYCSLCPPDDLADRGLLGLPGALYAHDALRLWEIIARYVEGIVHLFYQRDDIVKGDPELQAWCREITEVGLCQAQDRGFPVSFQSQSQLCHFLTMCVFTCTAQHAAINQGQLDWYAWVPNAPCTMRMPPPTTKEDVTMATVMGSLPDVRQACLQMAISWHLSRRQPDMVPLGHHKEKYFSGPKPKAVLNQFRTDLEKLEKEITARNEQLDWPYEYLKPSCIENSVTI
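Hydroperoxide product was detected by ferrous iron/xylenol orange as the 573 to 405 nm absorbance ratio. Arachidonic acid at 40 uM (final) was turned over for 30 min at room temperature by 150 nM human 12hLO, pH 7.0 Hepes buffer, after 15 min compound preincubation.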
DT40 TDP1 no CPT – qHTS for Inhibitors of human tyrosyl-DNA phosphodiesterase 1 (TDP1): qHTS in cells in absence of CPT | 420,000 tested, 15% active | DT40 Tdp1-/- hTDP1 cells, no CPT, ATP luminescence, 48 h | Potency, µM (doses to about 46.2 µM), without a hit: at the highest dose activity change, negative = growth inhibition, most hits filed as inhibitors; further: potency means the concentration at half of the fitted maximal effect; nearly all actives have a fitted effect of over 55% in size
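Chicken DT40 Tdp1-/- cells stably complemented with human TDP1 were seeded at 400 cells/well with DMSO in place of 20 nM camptothecin. After compound pinning, cells grew at least 48 hr at 37 °C; viability read by CellTiter-Glo luminescence.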
* = called active by the depositor; ? = inconclusive; . = no result shown; [ ] = remark or other dose. Unless noted, the call rests on the fitted dose curve; in most records, active means well fitted curve in the direction sought with a large enough effect; inconclusive means small, poorly fitted or top-dose-only effect, or another doubt; inactive means no such curve, though single readings can be large; an effect the other way counts as inactive or inconclusive. Unless noted, on the % scale 0 is the no-effect control and ±100 the full control effect.

SMILES | HT1080 IDH1KD tx | IL1B secr inh | DT40 TDP1 CPT | HT1080-NT tox | ALOX12 inh | DT40 TDP1 no CPT
Nc1ncnc(Sc2ccccc2)c1[N+](=O)[O-] | -2% | -103* | -3% | -3% | -5% | -19%
Cc1ccc2nc(NCc3ccc(F)cc3)c(-n3nc(C)cc3C)nc2c1 | . | . | . | . | 2% | .
Cc1ccccc1CS(=O)(=O)CCC(=O)NCCN1CCN(c2cccc(Cl)c2)CC1 | -3% | ? | 23µM* | -1% | 11% | 15µM*
CCN(CC)CCNS(=O)(=O)c1ccc2c3c(cccc13)C(=O)N2 | -28% | -2 | ? | ? | 0% | 15µM*
Cc1ccc(-c2nn(C)c(=O)c3c2CCCC3)cc1S(=O)(=O)NC1CC1 | . | . | . | . | 19% | .
COc1ccc(S(=O)(=O)N2CCCCCC2)cc1C(=O)Nc1cc(C)ccn1 | -18% | -27 | 21µM* | -5%[9.24 µM] | -9% | ?
C=Cc1ccc(CC2(C)C(=O)Nc3ccc(-c4cccnc4)cc32)cc1 (stereo unspecified) | -20% | 60 | ? | ? | ? | 4.6µM*
CC(C)Cc1nc2sc3c(NCC(C)O)ncnc3c2c2c1CCC2 (stereo unspecified) | . | . | . | . | -16% | .
COc1ccc(C(=O)CSc2nc(C)cc(=O)[nH]2)cc1 | -4% | 27 | -13% | -3% | ? | -15%
COc1ccc(-c2cc3nc(C)c(C)c(N4CCN(C(=O)c5ccoc5)CC4)n3n2)cc1 | -6% | 2 | ? | -9% | ? | 18µM*
Cc1cc(Br)ccc1SCC(=O)OCC(=O)NC12CC3CC(CC(C3)C1)C2 | . | . | . | . | 0% | .
O=[N+]([O-])c1ccc(SN2CCCCC2)c([N+](=O)[O-])c1 | . | . | . | . | -5% | .
CN=c1sc(C(=O)Nc2ccccc2)c(C)n1C | 2% | 27 | -1% | -1% | ? | ?
Cc1ccc(N(CC(=O)NCc2ccccc2C)S(=O)(=O)N(C)C)cc1 | . | . | . | . | 3% | .
CC[C@H](NC(=O)[C@H](C)NC)C(=O)N1C[C@@H](O)C[C@H]1Cc1c(-c2[nH]c3cc(F)ccc3c2C[C@H]2C[C@H](O)CN2C(=O)[C@H](CC)NC(=O)[C@H](C)NC)[nH]c2cc(F)ccc12 | . | . | . | . | 34%[57.4 µM] | .
Cc1c(O)nc2ccccn2c1=O | 5% | -65* | -27% | 12% | 460% | -9%
O=C(Cc1csc(Nc2nc(=S)[nH]c3ccccc23)n1)NCc1cccc(Cl)c1 | ? | 19 | ? | -13% | 4% | 18µM*
O=C(C1CC1)N1CCc2cc(Br)cc(S(=O)(=O)Nc3ccc(F)c(F)c3)c21 | . | . | 23µM* | . | -1% | 23µM*
Cc1ccc(Oc2ccc(OCC(=O)NC3CCS(=O)(=O)C3)cc2)cc1 (stereo unspecified) | ? | -19 | 23µM* | ? | 0% | 16µM*
O=c1c2cnn(-c3ccccc3)c2nc(-c2ccco2)n1-c1ccccc1 | -20% | -55* | ? | -24% | -14% | 21µM*
CCN(CC)c1ccc(S(=O)(=O)N2CCOCC2)cc1NC(=O)COC(=O)c1cccnc1SC | 4% | 0 | ? | -1% | -9% | 16µM*
COCCc1nncn1C1CCN(S(=O)(=O)c2ccc(C)c(F)c2)CC1 | . | . | . | . | 29% | .
COc1ccc(C(=O)N2CCC(C)(C(=O)O)C2)c(OC)c1 (stereo unspecified) | 4% | 10 | -3% | 10% | ? | 1%
C/C(=N\Nc1cc(N2CCOCC2)ncn1)c1cccc([N+](=O)[O-])c1 | 13% | -21 | ? | 5% | 0% | 16µM*
CSCCC(NS(=O)(=O)c1ccc2c(c1)OCCO2)C(=O)N(C)Cc1ccccc1F (stereo unspecified) | 0% | -10 | ? | 2% | 3% | 21µM*
SMILES | HT1080 IDH1KD tx | IL1B secr inh | DT40 TDP1 CPT | HT1080-NT tox | ALOX12 inh | DT40 TDP1 no CPT
Cc1ccc(CN2C(=O)C(C)Nc3ncnc(N4CCN(c5ccccn5)CC4)c32)cc1 (stereo unspecified) | -14% | -2 | ? | ? | -15% | 18µM*
Cc1n[nH]c(C)c1CNC(=O)C1CCN(c2cnn(CC3CC3)c(=O)c2)C1 (stereo unspecified) | . | . | . | . | 23% | .
CCOc1cccc(/C=C(/C#N)c2ccccn2)c1OC(F)F | . | . | . | . | -16% | .
O=C(CN1C(=O)C(c2ccccc2)=NC12CCCC2)NCCC1=CCCCC1 | . | . | . | . | 3% | .
Cc1ccc(-c2n[nH]c(=O)c3ccccc23)cc1S(=O)(=O)N1CCCCC1 | . | . | . | . | -9% | .
C/C(=N\Nc1ccc([N+](=O)[O-])cc1)c1ccc(O)cc1 | ? | -61* | ? | ? | ? | ?
CCOC(=O)c1c(C)oc2nc(C)nc(NCC3CCN(Cc4cccc(C)c4)CC3)c12 | . | . | 3% | . | -12% | -11%
Cc1cc(C)n(C(=O)N(c2ccccc2)c2ccccc2)n1 | -12% | 52 | ? | -8% | -1% | ?
CCOC(=O)C1(C)C(C(=O)OC)=C(c2ccc(OC)cc2)c2ccccc2N1C(=O)OC (stereo unspecified) | 3% | -18 | 21µM* | 7% | ? | 13µM*
CC(C)CC(N)c1nnc2n1CCNCC2 (stereo unspecified) | . | . | . | . | 111% | .
CCOC1=C2[C@@H](CN(S(=O)(=O)c3ccccc3C)[C@H]2c2ccc(Cl)cc2)[C@H]2C(=O)N(C3CCCCC3)C(=O)[C@H]2C1 | -23% | -5 | 21µM* | -2% | ? | ?
O=C(Nc1ccccc1Cl)c1cnccn1 | 1% | -6 | 6% | 13% | -5% | 5%
Cc1ccc(CSCCC(=O)N2CCN(c3ccc(F)cc3)CC2)cc1 | . | . | -9% | . | -19% | -21%
Cc1cc(N2CCN(C(C(=O)O)c3c[nH]c4ccccc34)CC2)nc2ccccc12 (stereo unspecified) | . | . | . | . | -1% | .
CCOC(=O)C1(CCOc2ccccc2)CCN(CCCn2cccn2)CC1 | -5% | -12 | ? | -3% | -14% | ?
CCOC(=O)C1=C(c2ccccc2)NC(=S)NC1c1ccc(C)c([N+](=O)[O-])c1 (stereo unspecified) | -16% | 57 | 23µM* | -20% | -4% | 16µM*
C=CCOc1nc2c(c(=O)n(C)c(=O)n2C)n1Cc1ccccc1Cl | ? | 3 | 16µM* | 5%[9.24 µM] | 4% | 23µM*
